# Measured values published in ChEMBL document CHEMBL5724796, “Tm Shift (DSF) assay results for EUbOPEN Chemogenomics Library” (2024).
# Non-standard residues stand in square brackets, D forms with d. Residues, ends and D or L forms follow the SMILES beside them. *: point of attachment. Nle = CCCC[C@H](N)C(=O)O; Cbz = O=C(OCc1ccccc1)*; CH2F = FC*
# Target: T1, Aurora kinase A (Homo sapiens) (UniProt O14965)
# T1 sequence (whole entry): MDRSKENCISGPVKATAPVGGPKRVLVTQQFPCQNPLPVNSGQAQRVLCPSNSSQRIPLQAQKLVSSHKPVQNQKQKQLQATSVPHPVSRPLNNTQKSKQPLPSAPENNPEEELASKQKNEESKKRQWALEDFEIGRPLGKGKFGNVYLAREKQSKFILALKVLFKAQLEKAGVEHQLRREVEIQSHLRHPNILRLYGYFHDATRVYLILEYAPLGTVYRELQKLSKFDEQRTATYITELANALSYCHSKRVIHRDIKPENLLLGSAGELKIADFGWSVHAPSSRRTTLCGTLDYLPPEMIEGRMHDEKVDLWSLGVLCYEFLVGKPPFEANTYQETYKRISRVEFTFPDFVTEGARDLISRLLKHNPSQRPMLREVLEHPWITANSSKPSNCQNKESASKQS
# Conditions: Compound concentration 20.0 uM
row,Structure (SMILES),ΔTm [°C]
1,Cc1noc(C)c1-c1cc(Cl)c(Nc2ccccc2C(=O)O)c(Cl)c1,-2.08
2,Cc1ncccc1-c1cnc(NCc2c(F)ccc3c2CCO3)n2cnnc12,-0.39
3,Fc1ccc(CNc2ncnc3ccc(F)cc23)cc1,-1.03
4,CCCC[C@@H](C=O)NC(=O)[C@H](CC(C)C)NC(=O)[C@H](CC(C)C)NC(C)=O (Ac-Leu-Leu-[Nle]-aldehyde),-1.13
5,Nc1ncnc2nc(-c3ccc(N4CCOCC4)nc3)cc(-c3cccc(Br)c3)c12,0.37
6,COC(=O)CC[C@H](NC(=O)[C@H](Cc1c[nH]c2ccccc12)NC(=O)OCc1ccccc1)C(=O)N[C@@H](Cc1cnc[nH]1)C(=O)N[C@@H](CC(=O)OC)C(=O)CF (Cbz-WE(OMe)HD(OMe)-CH2F),-0.45
7,Cc1ccc(F)c2cc(C(=O)N[C@@H]3CCC[C@H](N4CC[C@H](N(C)S(C)(=O)=O)C4)C3)[nH]c12,0.21
8,NC(=O)c1cnc(N[C@@H]2CCCC[C@@H]2N)nc1Nc1cccc(-n2nccn2)c1,2.17
9,CN(CCCCCCNc1ccnc2cc(Cl)ccc12)CCCCCCNc1ccnc2cc(Cl)ccc12,-1.69
10,CCCOc1ccc(NC(=O)CN2CCN(C)CC2)cc1-c1nc(CC)c(CC)c(=O)[nH]1,-2.39
11,COc1cc(C(C)C)c2c(c1)S(=O)(=O)N(COc1cc(=O)n3cccc(OCCN4CCCCC4)c3n1)C2=O,2.88
12,O=C(CCl)Nc1ccc(S(=O)(=O)c2ccc(NC(=O)CCl)cc2)cc1,-0.12
13,CCn1c(=O)c(C)cn(Cc2nnc(-c3ccc(F)c(O)c3F)s2)c1=O,-0.34
14,Cc1ncsc1-c1ccc([C@H](C)NC(=O)[C@@H]2C[C@@H](O)CN2C(=O)[C@@H](NC(=O)COCCCOCCNC(=O)C[C@@H]2N=C(c3ccc(Cl)cc3)c3c(sc(C)c3C)-n3c(C)nnc32)C(C)(C)C)cc1,0
15,COc1cc2c(cc1OC)[C@H]1C[C@@H](OC(=O)[C@@H](N)C(C)C)[C@H](CC(C)C)CN1CC2,-1.54
16,CC(=O)OCCN1C(=O)c2c(C)nc3ccc(S(=O)(=O)N4CCOCC4)cc3c2C1=O,-1.13
17,COc1cc(-c2cn(C)c(=O)c3cnccc23)cc(OC)c1CN(C)C,-1.01
18,COc1cc(Nc2ncc(F)c(Nc3ccc4c(n3)N(COP(=O)(O)O)C(=O)C(C)(C)O4)n2)cc(OC)c1OC,13.3
19,O=C(NO)C(c1ccc(-c2ncc(C(F)(F)F)cn2)cc1)c1ccccc1F (stereo not given),0.24
20,Cc1ccsc1C(=CCCN1CCC[C@@H](C(=O)O)C1)c1sccc1C,-1.21

row,Structure (SMILES),ΔTm [°C]
1,NC(=O)c1cccc(NC(=O)CCC(=O)NCCc2cn(CCNS(=O)(=O)c3cccc(C(=O)O)c3)nn2)c1,-2.28
2,CC(C)c1ccc(C(=O)N=C(N)N)cc1S(C)(=O)=O,-2.37
3,CCc1oc2ccccc2c1C(=O)c1cc(Br)c(O)c(Br)c1,0.35
4,Cc1sc(C(=O)c2cncnc2N[C@@H]2C[C@H](COS(N)(=O)=O)[C@@H](O)C2)cc1[C@@H]1NCCc2ccc(Cl)cc21,-1.12
5,Nc1c[nH]c(=O)c2cc(-c3ccccc3)sc12,-0.64
6,O=C(O)CCNc1cc(N2CCc3ccccc3CC2)nc(-c2cccnc2)n1,2.29
7,CC1(C)CC[C@]2(C(=O)O)CC[C@]3(C)C(=CC[C@@H]4[C@@]5(C)C=C(O)C(=O)C(C)(C)[C@@H]5CC[C@]43C)[C@@H]2C1,-4.25
8,Cn1ncc2c(-c3c(-c4ccc(F)cn4)nn4c3COC(C)(C)C4)ccnc21,-1.67
9,Cc1[nH]c2c(N3CCCCC3)c(-c3ccccc3)nn2c(=O)c1-c1ccc(O)cc1,-0.41
10,O=C1c2ccccc2C(=O)c2oc(-c3cccnc3)nc21,-2.61
11,Cn1c(NCCN(CCO)CCCc2ccc([N+](=O)[O-])cc2)cc(=O)n(C)c1=O,-1.33
12,CC(C)[C@H](NC(=O)OCc1ccccc1)C(=O)NC(CC(=O)O)C(=O)CF (stereo not given in full),-2.03
13,CN(C)CCCNC(=O)c1ccc(-c2cc(O)c3ncccc3c2)cc1,-1.28
14,O=C(c1cc(Cc2n[nH]c(=O)c3ccccc23)ccc1F)N1CC(CNC2CC2)C1,-2.47
15,C[C@@H]1O[C@@H](CC(=O)O)CC2=C1C(=O)c1c(O)cccc1C2=O,-2.94
16,Cc1ncsc1-c1ccc([C@H](C)NC(=O)[C@@H]2C[C@@H](O)CN2C(=O)[C@@H](NC(=O)CNC(=O)c2ccc(F)c(-c3ccc(N4C[C@@H](C)N(C)[C@@H](C)C4)c(NC(=O)c4c[nH]c(=O)cc4C(F)(F)F)c3)c2)C(C)(C)C)cc1,-5.35
17,C[C@@H]1OC(=O)NN=C1c1ccc(-c2ccc(F)cc2)c(C(F)(F)F)c1,-7.3
18,N#C[C@@H]1CCCN1C(=O)CNC(=O)c1ccnc2ccc(OCCCN3CCN(C(=O)CN4CCN(CC(=O)O)CCN(CC(=O)O)CCN(CC(=O)O)CC4)CC3)cc12,-2.4
19,O=C1C(=O)N(Cc2ccccc2)c2ccc(S(=O)(=O)N3CCC[C@H]3COc3ccc(C(F)(F)F)cc3)cc21,-1.82
20,CCCCN(Cc1ccc(C(=O)NO)cc1)C(=O)Nc1ccccc1,-0.07
